Calls of active or inactive are those of the source. How the source made its calls: active means hit-call score of the fitted dose curve at least 0.9, where 1 is the maximum; inactive means score below 0.9.
Columns and labels:
Settings in all cases: mRNA level, 48 h; actives raise or lower the signal
[1] = read-out: Intercellular Adhesion Molecule 1 (ICAM1), ICAM1 (gene 3383); assay: LTEA_HepaRG_ICAM1: Life Technologies and Expression Analysis (LTEA) Assay for Intercellular Adhesion Molecule 1 (ICAM1) using HepaRG (AID 2283507)
Summary of the method: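 Differentiated HepaRG cells in serum-free induction medium were exposed in duplicate for 48 h to eight half-log concentrations up to 100 uM in 0.5% DMSO. Transcript levels were measured by qRT-PCR normalized to ACTB, GAPDH and POLR2A; bidirectional fits relative to DMSO.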

[2] = read-out: Insulin-like growth factor-binding protein 1 (IGFBP1), IGFBP1 (gene 3484); assay: LTEA_HepaRG_IGFBP1: Life Technologies and Expression Analysis (LTEA) Assay for Insulin-like growth factor-binding protein 1 (IGFBP1) using HepaRG (AID 2283508)
Summary of the method: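 Differentiated human HepaRG cells in serum-free induction medium were exposed in duplicate for 48 h to eight concentrations, top 100 uM with half-log dilutions, in 0.5% DMSO. Transcript levels came from qRT-PCR normalised to ACTB, GAPDH and POLR2A, fitted bidirectionally against DMSO.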

[3] = read-out: Interleukin 6 Receptor (IL6R), IL6R (gene 3570); assay: LTEA_HepaRG_IL6R: Life Technologies and Expression Analysis (LTEA) Assay for Interleukin 6 Receptor (IL6R) using HepaRG (AID 2283510);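 on AC50: TaqMan qRT-PCR signal normalized to ACTB GAPDH and POLR2A housekeeping genes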
Summary of the method: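 HepaRG, 48 h exposure, 8-pt half-log series, top 100 uM, 0.5% DMSO vehicle, duplicates. Read-out: TaqMan qRT-PCR of IL6R transcript, housekeeping-gene normalized. Gain or loss fitted relative to DMSO baseline.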

[4] = read-out: Potassium channel subfamily K member 1 (KCNK1), KCNK1 (gene 3775); assay: LTEA_HepaRG_KCNK1: Life Technologies and Expression Analysis (LTEA) Assay for Potassium channel subfamily K member 1 (KCNK1) using HepaRG (AID 2283511)
Summary of the method: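 Human HepaRG cultures receive test chemicals for 48 h in 0.5% DMSO, top concentration 100 uM with half-log dilutions. Induction or suppression of KCNK1 mRNA relative to DMSO is derived by bidirectional fitting of qRT-PCR data.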

[5] = read-out: Keratin 19 (KRT19), KRT19 (gene 3880); assay: LTEA_HepaRG_KRT19: Life Technologies and Expression Analysis (LTEA) Assay for Keratin 19 (KRT19) using HepaRG (AID 2283512)
Summary of the method: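 Differentiated human HepaRG cells, plated 48 h, were exposed in duplicate for 48 h in serum-free induction medium to eight half-log concentrations up to 100 uM in 0.5% DMSO. KRT19 mRNA was quantified by qRT-PCR, normalized to ACTB, GAPDH and POLR2A, and fitted bidirectionally versus DMSO.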

[6] = read-out: JUN Transcription Factor, JUN (gene 3725); assay: LTEA_HepaRG_JUN: Life Technologies and Expression Analysis (LTEA) Assay for JUN Transcription Factor using HepaRG (AID 2283513)
Summary of the method: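 HepaRG, 48 h exposure, 8-pt half-log series top 100 uM, 0.5% DMSO, duplicate. JUN mRNA by qRT-PCR (Fluidigm), housekeeping-normalized (ACTB/GAPDH/POLR2A); bidirectional curve fit vs DMSO baseline.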

[7] = read-out: Lipase C (LIPC), LIPC (gene 3990); assay: LTEA_HepaRG_LIPC: Life Technologies and Expression Analysis (LTEA) Assay for Lipase C (LIPC) using HepaRG (AID 2283514)
Summary of the method: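 In this multiplexed gene-expression screen, human HepaRG cultures received test chemicals for 48 h across eight concentrations with 100 uM highest, in duplicate. Values reflect LIPC mRNA induction or suppression versus DMSO vehicle, from normalized qRT-PCR.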

[8] = read-out: Lipoprotein lipase (LPL), LPL (gene 4023); assay: LTEA_HepaRG_LPL: Life Technologies and Expression Analysis (LTEA) Assay for Lipoprotein lipase (LPL) using HepaRG (AID 2283515)
Summary of the method: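 Concentration-response testing used half-log steps from 100 uM in 0.5% DMSO on human HepaRG cells, 48 h, duplicate wells. Phenobarbital 1 mM served as induction control; LPL mRNA was normalized to ACTB, GAPDH, POLR2A.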

[9] = read-out: MicroRNA 122 (MIR122), gene 406906; assay: LTEA_HepaRG_MIR122: Life Technologies and Expression Analysis (LTEA) Assay for MicroRNA 122 (MIR122) using HepaRG (AID 2283516); further: the transcript read is the microRNA miR-122
Summary of the method: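 qRT-PCR read-out (TaqMan, Fluidigm array), normalized to three housekeeping genes; HepaRG cells dosed 48 h at 8 concentrations up to 100 uM in 0.5% DMSO, duplicate; gain or loss fitted against DMSO baseline.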

Measured: AC50

CC(C)(c1ccccc1)c1ccc(O)cc1
active: [7] 83.6 µM
inactive: all other assays above

CCOC(=O)C(O)(c1ccc(Cl)cc1)c1ccc(Cl)cc1
active: [8] 9.14 µM
inactive: all other assays above

CCCCCCCCOC(=O)c1ccccc1C(=O)OCCCCCCCC
inactive: all assays above

O=C(N[C@H]1CN2CCC1CC2)c1cc2ccoc2cn1
inactive: all assays above

Oc1ccc(Cl)cc1Cl
inactive: all assays above

CCCCCCCCCC[N+](C)(C)CCCCCCCCCC
active: [1] 94.5 µM | [2] 81.6 µM | [6] 90.5 µM | [8] 88.7 µM
inactive: [3] | [5] | [7] | [9]

CCNc1nc(NC(C)C)nc(SC)n1
active: [3] 11.7 µM | [5] 32.8 µM | [7] 61.1 µM
inactive: all other assays above

O=C(O)C(F)(F)C(F)(F)C(F)(F)C(F)(F)C(F)(F)F
inactive: all assays above

CC(C)(O)C(=O)Nc1ccc([N+](=O)[O-])c(C(F)(F)F)c1
inactive: [3] | [5] | [8] | [9]
active: [1] 0.0402 µM | [2] 0.0432 µM | [4] 0.052 µM | [6] 0.0328 µM | [7] 0.0399 µM

CC#Cc1cc(C)nc(Nc2ccccc2)n1
inactive: [1] | [3] | [4] | [6]
active: [2] 21.9 µM | [5] 22.8 µM | [7] 15.3 µM | [8] 3.75 µM | [9] 21.7 µM

CCC(C)(c1ccc(O)cc1)c1ccc(O)cc1
inactive: all assays above

Cc1cc(O)ccc1Cl
inactive: all assays above

CCOP(=S)(OCC)SCSC(C)(C)C
inactive: all assays above

Oc1c(Cl)c(Cl)c(Cl)c(Cl)c1Cl
active: [2] 7.05 µM | [3] 5.66 µM | [4] 34.5 µM | [5] 6.33 µM | [7] 4.24 µM | [8] 5.08 µM | [9] 3.65 µM
inactive: [1] | [6]

C=CC(=O)NCNC(=O)C=C
inactive: all assays above

Cc1cc(-c2ccc(N)c(C)c2)ccc1N
active: [5] 30.8 µM | [8] 50 µM
inactive: all other assays above

Nn1cnnc1
inactive: all assays above

COc1ccc(O)c(C(C)(C)C)c1
inactive: all assays above

Cc1cccc([N+](=O)[O-])c1
inactive: all assays above

Cc1cc2c3c(c1)C(c1ccccc1)=N[C@@H](NC(=O)c1ccncc1)C(=O)N3CC2
active: [6] 50 µM | [7] 34.9 µM | [8] 21.1 µM
inactive: all other assays above

O=S(=O)(O)C(F)(F)C(F)(F)C(F)(F)C(F)(F)F
inactive: all assays above

c1cc2ccc3cccc4ccc(c1)c2c34
inactive: all assays above

Oc1ccc(C(c2ccc(O)cc2)(C(F)(F)F)C(F)(F)F)cc1
active: [2] 75.9 µM | [3] 89.2 µM | [6] 92.4 µM | [8] 79.3 µM
inactive: all other assays above

Source: PubChem BioAssay (EPA / NIEHS)
